Structures are written as SMILES. Records with an inconclusive call do not appear. The source made the active and inactive calls. The call rests on the fitted dose curve; in most records, active means well fitted inhibition curve with a large enough effect; inconclusive means small, poorly fitted or top-dose-only effect; inactive means flat fitted curve, though single readings scatter. Peptide text beside a SMILES is read from it.

Holding throughout (test): qHTS profiling for inhibitors of Plasmodium falciparum proliferation (AID 504749); further: nearly all actives have a fitted effect of over 60% in size
Holding throughout (conditions): P. falciparum in erythrocytes, SYBR Green DNA, 72 h; series mostly up to 28.7 µM

The subject of one assay is P93_24. The essentials: (§1)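 P. falciparum-infected erythrocytes (0.3% parasitemia, 2.5% hematocrit) incubated with compound 72 h at 37 C, 5% CO2. Parasite DNA detected by SYBR Green after lysis, overnight at room temperature; normalised to 0.29 uM artemisinin and DMSO.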
The next assay relates to P94_40. An outline of the steps:
as §1

The subject of the next assay is PAD. The essentials:
as §1

A further assay concerns PC15. An outline of the steps: as §1
The subject of a further assay is PC26. An outline of the steps:
as §1

The next assay concerns PC49. An outline of the steps: as §1
In the next assay the test system is SC27B. The essentials: as §1
Another assay relates to TAB109. An outline of the steps:
as §1

For another assay, the system named is TAB113. An outline of the steps:
as §1

Another assay has as its system TAB165. An outline of the steps:
as §1
Potency means the concentration at half of the fitted maximal effect.

In the case of `O=C(NC(Cc1cc(=O)[nH]c2ccccc12)C(=O)O)c1ccc(Cl)cc1` (centres undefined), the Potency result in the assay on P93_24, with P94_40, in the assay with PAD, in the assay on PC15, with PC26 and with PC49 was “inactive” throughout. The Potency result with SC27B, in the assay on TAB109, in the assay on TAB113 and in the assay on TAB165 was “inactive” in each case.

Consider `CCCc1cc(=O)[nH]c(=S)[nH]1`, for which the Potency entry in the assay on P93_24, in the assay on P94_40, in the assay on PAD, with PC15, with PC26 and in the assay with PC49 was “inactive” throughout. The Potency result with SC27B, in the assay on TAB109, in the assay with TAB113 and in the assay with TAB165 was “inactive” each time.

For the compound `Nc1cccc2c1CN(C1CCC(=O)NC1=O)C2=O` (centres undefined), the Potency result in the assay with P93_24, in the assay on P94_40, with PAD, with PC15, in the assay with PC26 and in the assay on PC49 was “inactive” in each case. Also, the Potency result in the assay on SC27B, with TAB109, with TAB113 and with TAB165 was “inactive” throughout.

With `CC(C)[C@H](N)C(=O)OCCOCn1cnc2c(=O)[nH]c(N)nc21`, the Potency entry in the assay on P93_24, with P94_40, in the assay with PAD, in the assay on PC15, in the assay with PC26 and in the assay on PC49 was “inactive” in each case. Moreover, the Potency entry with SC27B, with TAB109, with TAB113 and with TAB165 was “inactive” throughout.

Regarding `CNC[C@H](O)c1ccc(O)c(O)c1`, the Potency entry with P93_24, in the assay on P94_40, with PAD, with PC15, with PC26 and in the assay on PC49 was “inactive” throughout. Besides, the Potency result in the assay on SC27B, in the assay with TAB109, with TAB113 and in the assay on TAB165 was “inactive” in each case.

As to `N=C(N=C(N)N)N1CCOCC1`, the Potency result in the assay with P93_24, in the assay on P94_40, with PAD, with PC15, with PC26 and in the assay with PC49 was “inactive” each time. The Potency entry in the assay on SC27B, in the assay on TAB109 and in the assay with TAB113 was “inactive” in each case.

As to `O=C(O)CCNC(=O)c1ccc(N=Nc2ccc(O)c(C(=O)O)c2)cc1`, the Potency result with P93_24, in the assay with P94_40, in the assay with PAD, with PC15, with PC26 and with PC49 was “inactive” throughout. For the same compound, the Potency entry in the assay on SC27B, in the assay with TAB109, in the assay with TAB113 and in the assay with TAB165 was “inactive” each time.

On to `COC(=O)[C@H](Cc1ccccc1)NC(=O)[C@@H](N)CC(=O)O` (H-Asp-Phe-OMe), for which the Potency entry in the assay on P93_24, in the assay on P94_40, in the assay with PAD, with PC15, in the assay with PC26 and in the assay on PC49 was “inactive” throughout. Further, the Potency result in the assay on SC27B, in the assay on TAB109, in the assay on TAB113 and with TAB165 was “inactive” in each case.

Regarding `COc1cc2c(cc1OC)C1CC(=O)C(CC(C)C)CN1CC2` (centres undefined), the Potency result in the assay with P93_24, in the assay with P94_40, in the assay with PAD, in the assay with PC15, in the assay on PC26 and in the assay on PC49 was “inactive” each time. The Potency entry with SC27B, in the assay with TAB109, with TAB113 and with TAB165 was “inactive” in each case.

In the case of `Cc1cccc(C)c1OCC(=O)N[C@@H](Cc1ccccc1)[C@@H](O)C[C@H](Cc1ccccc1)NC(=O)[C@H](C(C)C)N1CCCNC1=O`, the Potency in the assay on P93_24 was 1.12 µM (active); with P94_40 it was 2.51 µM (active); in the assay with PAD it was 0.891 µM (active); with PC15, 3.98 µM (active); with PC26, 1.9 µM (active); in the assay with PC49, 2 µM (active). For the same compound, the Potency with SC27B is 1.12 µM (active); in the assay on TAB109, 2.82 µM (active); in the assay on TAB113, 1.78 µM (active); in the assay with TAB165, 1 µM (active).

Consider `CS(=O)(=O)OCCCCOS(C)(=O)=O`, for which the Potency entry in the assay on P93_24, in the assay on P94_40, with PAD, in the assay with PC15, in the assay on PC26 and with PC49 was “inactive” each time. For the same compound, the Potency entry with SC27B, in the assay with TAB109, in the assay on TAB113 and in the assay on TAB165 was “inactive” in each case.

Take `O=C(O)c1cc(=O)c2c(OCC(O)COc3cccc4oc(C(=O)O)cc(=O)c34)cccc2o1`: the Potency result in the assay with P93_24, with P94_40, in the assay on PAD, in the assay with PC15, with PC26 and with PC49 was “inactive” throughout. Also, the Potency entry with SC27B, with TAB109, in the assay with TAB113 and with TAB165 was “inactive” in each case.

Turning to `C[C@H](Cn1cnc2c(N)ncnc21)OCP(=O)(O)O`, the Potency entry in the assay with P93_24, in the assay on P94_40, in the assay with PAD, in the assay with PC15, with PC26 and in the assay with PC49 was “inactive” each time. Moreover, the Potency entry in the assay with SC27B, in the assay with TAB109, with TAB113 and in the assay with TAB165 was “inactive” each time.

For `Nc1ccc(S(N)(=O)=O)cc1`, the Potency entry in the assay on P93_24, with P94_40, in the assay with PAD, with PC15, in the assay on PC26 and in the assay with PC49 was “inactive” throughout. For the same compound, the Potency entry in the assay with SC27B, in the assay on TAB109, in the assay with TAB113 and in the assay on TAB165 was “inactive” each time.

`COc1cc(OC)c(C(=O)CCCN2CCCC2)c(OC)c1`: the Potency entry in the assay on P93_24, in the assay with P94_40, in the assay with PAD, with PC15, with PC26 and with PC49 was “inactive” throughout. In addition, the Potency result with SC27B, in the assay on TAB109, in the assay on TAB113 and with TAB165 was “inactive” in each case.

For `CCC1=C(C)CN(C(=O)NCCc2ccc(S(=O)(=O)NC(=O)NC3CCC(C)CC3)cc2)C1=O` (centres undefined), the Potency entry in the assay with P93_24, in the assay on P94_40, with PAD, in the assay on PC15, in the assay with PC26 and in the assay with PC49 was “inactive” throughout. Besides, the Potency result with SC27B, in the assay with TAB109, in the assay on TAB113 and in the assay with TAB165 was “inactive” in each case.

For the compound `O=C(NCCO[N+](=O)[O-])c1cccnc1`, the Potency entry in the assay on P93_24, with P94_40, in the assay with PAD, in the assay with PC15, in the assay on PC26 and in the assay on PC49 was “inactive” throughout. Further, the Potency result in the assay with SC27B, in the assay with TAB109, in the assay on TAB113 and in the assay with TAB165 was “inactive” each time.

With `O=c1oc2cc(O)ccc2s1`, the Potency result in the assay with P93_24, in the assay with P94_40, in the assay with PAD, with PC15, in the assay on PC26 and with PC49 was “inactive” each time. In addition, the Potency result in the assay on SC27B, in the assay on TAB109, with TAB113 and in the assay on TAB165 was “inactive” in each case.

For the origin of these results see PubChem BioAssay (NCATS).
